From PubChem
Hits are enriched below; roughly 6.9% of the tested compounds scored in any of these assays.
KB-3-1 cytotox: KB-3-1 parental cell cytotoxicity. Potency, µM (top dose mostly 46.1 µM), most hits filed as cytotoxic. AID 1347075. KB-3-1 viability, CellTiter-Glo ATP luminescence, 72 h. 1.4% of 400,000 active; also: potency is read from the fitted curve at half-maximal effect; % is scaled to controls: 0 for no effect and ±100 for the full control effect; nearly all actives have a fitted effect of over 60% in size
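Cytotoxicity measured as CellTiter-Glo luminescence after 72 h at 37 C. Compound titrations were pinned onto drug-naive KB-3-1 parental adenocarcinoma cells grown in DMEM with 10% FBS, and normalized data fitted to concentration-response curves.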
SW480 rerep: inducers of DNA re-replication in SW480 colon cancer cells | AID 624297 | 1.8% of 340,000 active | SW480 DNA re-replication, Hoechst DNA content imaging, 48 h | Potency, µM (series often up to 46.1 µM), without a hit: at the highest dose re-replication activation, usual class: activators; also: potency is read from the fitted curve at half-maximal effect; % of control where 0% means no effect; nearly all actives have a fitted effect of over 55% in size
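Image-based DNA-content assay: after two days of treatment, nuclei were labelled with the DNA dye Hoechst and imaged, and hits were compounds raising the count of nuclei showing high fluorescence intensity.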
KB-V1 cytotox: KB-V1 MDR subline cytotoxicity | Potency, µM (highest dose often 46.1 µM), most hits filed as cytotoxic | 3.4% of 400,000 active | AID 1347076 | KB-V1 MDR cells viability, CellTiter-Glo, 72 h; also: potency is read from the fitted curve at half-maximal effect; % is scaled to controls: 0 for no effect and ±100 for the full control effect; nearly all actives have a fitted effect of over 60% in size
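Luminescent ATP read-out (CellTiter-Glo, 10 min) measures survival of drug-selected KB-V1 MDR cells after 72 h, 37 degrees C compound exposure. Medium: phenol-red-free DMEM, 10% FBS. Values from fitted concentration-response curves.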
ASM inhibitor: blocks human secretory acid sphingomyelinase; P17405; 0.006% of 340,000 active; Potency, µM (series often up to 57.5 µM), without a hit: top-dose activity change, negative = inhibition, usual class: inhibitors; placental ASM, HMU-PC fluorogenic substrate, 60 min; also: potency is read from the fitted curve at half-maximal effect
Target sequence (P17405 47-631 limits assumed): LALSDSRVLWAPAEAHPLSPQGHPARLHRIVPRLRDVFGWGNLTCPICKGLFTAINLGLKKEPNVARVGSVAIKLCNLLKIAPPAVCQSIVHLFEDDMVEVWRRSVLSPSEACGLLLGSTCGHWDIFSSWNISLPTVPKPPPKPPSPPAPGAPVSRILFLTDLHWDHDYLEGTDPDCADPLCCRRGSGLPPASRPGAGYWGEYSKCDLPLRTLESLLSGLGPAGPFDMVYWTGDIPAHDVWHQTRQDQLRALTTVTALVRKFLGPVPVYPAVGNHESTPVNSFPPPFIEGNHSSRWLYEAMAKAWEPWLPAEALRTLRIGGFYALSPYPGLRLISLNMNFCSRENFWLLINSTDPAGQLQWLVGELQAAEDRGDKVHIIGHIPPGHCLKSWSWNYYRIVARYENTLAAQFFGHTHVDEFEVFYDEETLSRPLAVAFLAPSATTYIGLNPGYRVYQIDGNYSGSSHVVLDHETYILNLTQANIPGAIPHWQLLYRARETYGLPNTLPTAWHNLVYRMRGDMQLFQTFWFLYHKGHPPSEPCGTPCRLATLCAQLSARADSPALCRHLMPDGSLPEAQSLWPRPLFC
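qHTS format. ASM enzyme prepared from human placenta hydrolyses the fluorogenic substrate HMU-PC0 (9 uM final) over 60 min at 37 °C after a 10 min compound preincubation.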
MCF10A rereplic: induces DNA re-replication in MCF 10a normal breast cells; MCF 10A DNA re-replication, Hoechst nuclear intensity, 48 h; Potency, µM (highest dose often 46.1 µM), for inactives: at the highest dose activity, positive = re-replication, most hits filed as activators; 2.9% of 350,000 active; also: potency is read from the fitted curve at half-maximal effect; % of control where 0% means no effect; nearly all actives have a fitted effect of over 50% in size
Giardia killer: kills Giardia lamblia | Giardia lamblia trophozoite viability | activity change, % at 7.66 µM, hits read low | 0.15% of 340,000 active; in the data active = activity change below about -80%; inconclusive = between about -30% and that limit;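 also: parasites exposed to compound for two days anaerobically before the ATP read; % is scaled to controls: 0 for no effect and ±100 for the full control effect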
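Luminescent ATP signal served as the viability read-out, measured 15-30 min after adding ATP detection reagent to trophozoites that had been incubated with compounds for 48 hrs at 37 deg C anaerobically at 100 cells/well.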
The depositor's hits bear a star; i = inactive; ? = inconclusive; nt = not tested or not shown; ! = a repeat was not active; [ ] = remark or other dose. Unless noted, calls follow the shape of the dose curve; as a rule, active = well fitted curve in the direction sought with a large enough effect; inconclusive = small, poorly fitted or top-dose-only effect, or another doubt; inactive = no such curve, though single readings can be large; an effect the other way counts as inactive or inconclusive.

SMILES	KB-3-1 cytotox	SW480 rerep	KB-V1 cytotox	ASM inhibitor	MCF10A rereplic	Giardia killer
COC(=O)c1c(NC(=O)CSc2ncn[nH]2)sc(C)c1C	i	0%	21µM*	4%	7%	-6
CCN(CC)S(=O)(=O)c1ccc(C)c(NC(=O)CSc2nc3ccc(C)cc3[nH]2)c1	i	nt	15µM*	-3%	5%	-21
Cc1cc(C)cc(NC(=O)CSc2nc3c(c(=O)[nH]2)CN(Cc2ccc(F)cc2)CC3)c1	i	-4%	21µM*!	2%	3%	0
COc1cc(OC)c(C(=O)OCC(=O)NC2CCCC2)cc1OC	i	-5%	i	2%	0%	-12
CC1CCCCC1NS(=O)(=O)CCNC(=O)c1ccccc1 (centres undefined)	i	-3%	21µM*	3%	-9%	-13
Nc1ccc2nc(CCCCCCCCc3nc4ccc(N)cc4[nH]3)[nH]c2c1	i	0%	i	?	2.3µM*	5
COCCn1c(=S)[nH]c2cc(C(=O)N3CCN(c4ccccc4OC)CC3)ccc2c1=O	i	-8%	15µM*	-1%	0%	3
CCNc1cccc(S(=O)(=O)N2CCCN(S(=O)(=O)c3ccc4c(c3)OCCO4)CC2)c1	i	nt	i	nt	nt	nt
CC(C)c1ccc(S(=O)(=O)N2CCN(C(C)C(=O)Nc3ccccc3-c3ccccc3)CC2)cc1 (centres undefined)	i	2%	i	1%	3%	9
O=C(NCCc1nc2ccccc2n1CCOc1ccccc1)C1CCCCC1	i	nt	i	nt	nt	60
CCN(CC)C(=O)CSc1nc2cc3c(cc2c(=O)n1Cc1ccc(OC)cc1)OCO3	i	4%	i	-1%	5%	3
COc1ccc(C(=O)Nn2c(SCC(=O)NC3CCCCC3)nc3ccccc3c2=O)cc1	i	-12%	18µM*	-4%	9%	-12
CCOC(=O)[C@@H](C)N(C(=O)OC(C)(C)C)S(=O)(=O)N(Cc1ccccc1)[C@@H](C(=O)OC)C(C)C	i	nt	i	nt	nt	nt
CCOC(=O)N1CCN(c2nc(-c3ccccc3)c3ccccc3n2)CC1	i	16µM*	i	169%	8.2µM*	-1
O=c1c2ccccc2sn1-c1nccs1	i	?	i	0%	16µM*	-12
O=[N+]([O-])c1ccc2c(c1)CNc1ccccc1O2	i	-8%	i	3%	-1%	-8
CC(=O)Nc1ccc(SCCN2CCN(CC(C)C)CCC2=O)cc1	nt	nt	nt	nt	nt	-11
Nc1ccc2nc(-c3ccccc3)c(-c3ccccc3)nc2c1	i	23µM*	i	33%	21µM*	4
COCCNC(=O)c1ccc2c(c1)nc(C)n2-c1cccc(F)c1	i	5%	21µM*	6%	12%	15
CCOC(=O)c1c(NC(=O)COc2ncnc3sccc23)sc2c1CCC2	i	-1%	3.3µM*	-15%	25%	0
C=CCNC(=S)N/N=C/c1ccc(-c2cc(Cl)ccc2Cl)o1	i	23%	i	49%	?	5
O=[N+]([O-])c1cccc(-c2c[n+]3c(n2-c2ccccc2)SCC3)c1	i	-1%	i	-1%	-1%	7
COc1ccc(-c2cc(CNC(=O)CN(C)Cc3ccccc3)on2)cc1	i	-6%	2.6µM*	3%	-2%	3
CCN(CC)c1ccc(/C=N/NC(=S)NCc2ccccc2)cc1	i	?	i	i	21µM*	10
CCOc1ccc(NC(=O)c2cc3c(C)nn(-c4ccccc4)c3s2)cc1	i	nt	i	nt	nt	nt
SMILES	KB-3-1 cytotox	SW480 rerep	KB-V1 cytotox	ASM inhibitor	MCF10A rereplic	Giardia killer
Cc1ccc(-c2nnc(Sc3nc4ccccc4o3)c3ccccc23)cc1	i	?	i	-7%	8.2µM*	27
CSc1ccc(Cl)c(C(=O)Nc2ccc(Cl)cn2)c1	23µM*	21µM*	i	-3%	21µM*	1
O=C(NCc1ccco1)c1ccc2c(c1)N(Cc1ccc(Cl)cc1)C(=O)c1ccccc1S2=O (centres undefined)	i	nt	i	nt	nt	nt
Cc1ccc(C2NC(c3ccc4c(c3)OCO4)=CC(c3cc(Br)ccc3O)N2)cc1 (centres undefined)	i	nt	i	nt	nt	10
COc1ccc(C(=O)Nc2ccc3ccccc3c2)c(OC)c1	?	1%	18µM*	3%	?	-6
O=C(C[n+]1ccccc1Cl)c1ccccc1	i	nt	i	nt	nt	nt
Cc1nn(Cc2ccc(Cl)cc2Cl)c(C)c1NC(=O)c1ccc(COc2cc(Cl)ccc2Cl)o1	?	?	i	-4%	19%	7
O=C(Nc1nc2ccc(S(=O)(=O)N3CCCC3)cc2s1)C1CCCCC1	2.6µM*	7.3µM*	3.7µM*	-7%	10µM*	14
Cc1cc(C)nc(SCC(=O)c2ccc3c(c2)OCCO3)n1	i	0%	?	0%	15µM*	10
CCN(CC(=O)Nc1c(F)cccc1F)C(=O)c1ccc(NC(=O)CC2SC(N3CCCC3)=NC2=O)cc1 (centres undefined)	i	-12%	i	1%	-1%	9
COc1ccc(NC(=O)O/N=C/c2ccc(Br)cc2)cc1	i	?	i	-7%	?	2
COc1ccccc1CCn1cnc(Cc2ccccc2)c1C(C)C	?	nt	13µM*	nt	nt	nt
COc1ccccc1CNS(=O)(=O)c1ccc2c(c1)NC(=O)CC(=O)N2	i	nt	i	nt	nt	nt
COc1cc(-c2nnc(SCC(=O)N(C)C3CCCCC3)o2)cc(OC)c1OC	i	nt	i	nt	nt	nt
O=C(CC1Sc2ccccc2NC1=O)Nc1ccccc1[N+](=O)[O-] (centres undefined)	i	5%	16µM*	-1%	9%	-1
Cc1ccc(-n2nnnc2-c2cnc3ccc(Cl)cc3c2-c2ccccc2)cc1	7.3µM*	?	?	-14%	21µM*	-6
Clc1cccc(C[n+]2cc(-c3ccccc3)n3c2CCC3)c1	9.2µM*	-33%	i	1%	17%	-11
NC(=O)c1cc([N+](=O)[O-])ccc1N1CCCCC1	i	-2%	i	-1%	15%	-4
O=C(N/N=C/C=C\c1ccccc1[N+](=O)[O-])c1ccco1	i	26µM*	i	-2%	?	6
Cc1cccc(CNC(=O)Cn2nc(C)n3c(cc4cc(F)ccc43)c2=O)c1	i	nt	i	nt	nt	nt
CCCCOc1ccc(C(C)NC(=O)c2cccc(Nc3nc4ccccc4n4nnnc34)c2)cc1 (centres undefined)	i	nt	i	nt	nt	nt
CCSc1nnc2c(n1)OC(c1ccc(C)cc1)N(C(C)=O)c1ccccc1-2 (centres undefined)	i	nt	?	nt	nt	nt
